Assay outcomes from PubChem.
RORgamma inh: inhibitors of mouse ROR gamma transcriptional activity; P51450; Drosophila S2 Gal4-RORgamma UAS-luciferase reporter, 20 h; Potency, µM (series often up to 53.6 µM), hits mostly inhibitors; hit rate 5.4% among 310,000; AID 2551; also: nearly all actives have a fitted effect of over 60% in size
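Drosophila S2 cells stably expressing Gal4-DBD/mouse RORγ fusion under metallothionein promoter plus UAS-luciferase; compound 1 h, then 700 uM CuSO4 induction for 20 h at ambient temperature; inhibition read as reduced luminescence.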
TSHR antagonist: antagonists of human thyroid stimulating hormone receptor. TSHR-expressing cells, TSH-stimulated cAMP HTRF, 2 h; stronger effect = lower value. activity change, negative = inhibition, % at 11.5 µM. hit rate 0.2% among 330,000;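 active = activity change below a set negative limit, meaning inhibition stronger than a set level, cut at about -70% in these data; inconclusive = activity change between two set negative limits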
Target sequence (P16473 whole entry, looked up): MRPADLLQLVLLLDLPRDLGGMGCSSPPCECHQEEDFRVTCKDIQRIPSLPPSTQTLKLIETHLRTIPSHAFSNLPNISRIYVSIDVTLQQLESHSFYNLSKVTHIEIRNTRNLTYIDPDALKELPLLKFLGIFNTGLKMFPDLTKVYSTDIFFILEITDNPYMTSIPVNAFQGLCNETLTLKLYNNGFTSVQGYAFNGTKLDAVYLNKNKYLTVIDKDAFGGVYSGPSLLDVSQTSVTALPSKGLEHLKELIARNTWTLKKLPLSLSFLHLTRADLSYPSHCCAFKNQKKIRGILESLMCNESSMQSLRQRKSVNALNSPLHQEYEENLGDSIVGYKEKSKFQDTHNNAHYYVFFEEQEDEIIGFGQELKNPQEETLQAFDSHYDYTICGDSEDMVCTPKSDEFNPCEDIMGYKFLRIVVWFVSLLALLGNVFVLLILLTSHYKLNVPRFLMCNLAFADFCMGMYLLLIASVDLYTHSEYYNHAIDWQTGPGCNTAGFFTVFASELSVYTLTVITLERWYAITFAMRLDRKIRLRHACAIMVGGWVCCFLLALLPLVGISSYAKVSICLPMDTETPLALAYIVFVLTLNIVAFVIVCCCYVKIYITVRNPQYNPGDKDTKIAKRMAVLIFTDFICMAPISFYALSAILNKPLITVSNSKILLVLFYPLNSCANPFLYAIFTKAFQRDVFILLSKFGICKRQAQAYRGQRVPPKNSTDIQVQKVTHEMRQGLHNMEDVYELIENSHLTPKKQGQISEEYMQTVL
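Competitive HTRF cAMP read-out (cryptate anti-cAMP antibody, cAMP-d2; 30 min, room temperature) in freshly harvested TSHR cells. Compounds added before TSH at EC80 (4nM final), followed by 2 hours' incubation at 37 deg C.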
ELG1 DNA repair: inhibitors of ELG1-dependent DNA repair in HEK293T cells; HEK293T ELG1-luciferase reporter, luminescence, 16 h; DNA damage induced by 5-fluorouridine; Potency, µM (highest dose often 46.1 µM), usual class: inhibitors; hit rate 2.3% among 330,000; AID 504467; also: nearly all actives have a fitted effect of over 55% in size
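Reporter activity after DNA damage by 5-fluorouridine is monitored. Compound-treated cells incubate 16 hr at 37 °C, then ONE-Glo is added for 30 min before luminescence reading.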
VP16 counter: counter-screen for ROR gamma inhibitors: Gal4-VP16 reporter. Drosophila S2 Gal4-VP16 UAS-luciferase, luminescence, 20 h. Potency, µM (titrated, usually from 53.6 µM), most hits filed as inhibitors. hit rate 3.5% among 310,000;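 also: Gal4-VP16 expression switched on by copper sulfate through the metallothionein promoter; nearly all actives have a fitted effect of over 50% in size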
B2AR arrestin: beta2AR (human) beta-arrestin recruitment activity. beta-arrestin recruitment to beta2AR, cell-based reporter. hit rate 0.02% among 330,000. P07550. Potency, µM (highest dose often 46.1 µM), actives largely listed as activators. AID 492947; also: nearly all actives have a fitted effect of over 65% in size
Numbers stand for hits; - = inactive; ? = inconclusive; . = no result shown; [ ] = dose if it differs, or a comment. The list is not random: actives were taken first. Their share in the collection is about 7.5%. Unless noted, calls follow the shape of the dose curve; as a rule, active = well fitted curve in the direction sought with a large enough effect; inconclusive = small, poorly fitted or top-dose-only effect, or another doubt; inactive = no such curve, though single readings can be large; an effect the other way counts as inactive or inconclusive.

SMILES	RORgamma inh	TSHR antagonist	ELG1 DNA repair	VP16 counter	B2AR arrestin
COc1ccc(NC(=S)NC(C)C(c2ccccc2)N2CCOCC2)cc1 (centres undefined)	4.5µM	-	-	?	-
CC(=O)Oc1cc(-c2coc3cc(OC(C)=O)c(OC(C)=O)c(OC(C)=O)c3c2=O)cc(OC(C)=O)c1OC(C)=O	-	.	.	-	.
COCCn1c(=O)c(-c2cccc(C#N)c2)nc2cnc(N3CCOCC3)nc21	-	.	.	-	.
CCOc1ccc(C(=O)NC(=S)Nc2cccc(NC(=O)c3ccco3)c2)cc1[N+](=O)[O-]	6.3µM	-	23µM	7.1µM	-
O=C(c1cccs1)N1CCN(c2nc3ccccc3s2)CC1	?	-	-	-	-
COc1ccc(CCNC(=O)c2ccccc2NC(=O)C2=C(C)OCCS2)c(OC)c1	?	-	18µM	-	-
CN(C(=O)CSc1nncn1C)C1CCCN(Cc2ccccc2F)C1 (centres undefined)	-	-	-	-	-
Cc1ccc(NC(=O)C2CCN(S(C)(=O)=O)CC2)c(C)c1	-	-	-	-	-
COc1ccc(-n2c(C)cc(C3=NNC(=NC4CC4)SC3)c2C)cc1	-	-	?	?	-
O=C(COc1ccc(Br)cc1Cl)NC(=S)N1CCc2ccccc21	0.794µM	-	?	0.708µM	-
Cc1ccc2occ(/C=N/NC(=O)c3ccc(O)cc3)c(=O)c2c1	20µM	-	?	-	-
COc1ccc(C(=O)C(C)Oc2cccc(NC(=O)c3cccc([N+](=O)[O-])c3)c2)cc1 (centres undefined)	?	-	15µM	-	-
CC(C(=O)Nc1nc2ccccc2[nH]1)N1C(=O)C2CC=CCC2C1=O (centres undefined)	10µM	-	-	-	-
Cn1c(CSCc2ccccc2Cl)n[nH]c1=S	-	-	-	-	-
C=CC(=O)c1ccc(CCCCCC)cc1	-	-	.	-	.
CCOC(=O)c1ccc(CN2C(=O)c3ccccc3S2(=O)=O)cc1	-	-	-	-	-
COc1ccc(CCNC(=O)CN(Cc2ccc(Cl)cc2)S(C)(=O)=O)cc1	-	-	?	-	-
COc1ccc(/C=C/C(=O)Nc2cc(S(=O)(=O)N3CCOCC3)ccc2N2CCCC2)cc1OC	-	-	-	-	-
S=C(NCc1ccccc1)NCc1ccco1	11µM	-	-	?	-
CCNC(=S)Nc1sc2c(c1C#N)CCC(C)C2 (centres undefined)	11.2µM	-	-	?	-
CCOC(=O)C1(Cc2ccccc2C)CCCN(C(=O)c2ccccn2)C1 (centres undefined)	-	-	?	-	-
COc1cccc(/C=N/n2c(-c3cccs3)n[nH]c2=S)c1	7.08µM	-	-	-	-
COCCCNC(=O)c1c[nH]c2ccc(S(=O)(=O)N3CCc4ccccc43)cc2c1=O	-	-	7.3µM	?	-
Cc1cc(NC(=O)CSc2nc(-c3cccs3)cc(C(F)(F)F)n2)no1	-	-	-	-	-
COc1ccc(-c2nnc(NC(=O)c3ccc(S(=O)(=O)N(C)CC4CCCO4)cc3)o2)c(OC)c1 (centres undefined)	0.708µM	-	?	1µM	-
SMILES	RORgamma inh	TSHR antagonist	ELG1 DNA repair	VP16 counter	B2AR arrestin
CC(C)Oc1ccc(C(=O)NNC(=O)c2ccccc2C(=O)O)cc1	-	-	-	-	-
Fc1ccc(Nc2nc(-c3ccncc3)nc3ccccc23)cc1	-	-	2.31µM	?	-
COc1ccccc1/C=C/C=N/n1c(C2CCCCC2)n[nH]c1=S	1.41µM	-	-	2.51µM	-
CC(C)c1ccc(NC(=S)NCc2cccs2)cc1	16µM	-	?	?	-
CCNc1ncc2nc(CCc3ccccc3)c(=O)n(CCOC)c2n1	-	.	.	-	.
O=C1N/C(=C\c2ccc(O)cc2)C(O)=C1C=NCc1ccccc1	3.98µM	-	?	?	-
COc1cc(NC(=O)Cc2cccc3ccccc23)c(C(=O)O)cc1OC	-[1.91 µM]	-	-	-	-
O=C(CNC(=O)c1ccccc1)N/N=C/c1ccc([N+](=O)[O-])s1	-	-	6.5µM	-	-
Cc1cc(CC(=O)O)c(C)n1-c1ccc(Cl)cc1	-	.	.	-	.
O=C(OCc1nc2ccsc2c(=O)[nH]1)c1ccc(Cl)s1	.	-	-	.	-
Cc1ccc(Cn2c(=N)n(CC(O)COc3ccccc3)c3ccccc32)cc1 (centres undefined)	5.01µM	-	?	7.08µM	-
COc1cc(N=c2ssnc2Cl)c(OC)cc1Cl	?	-	?	25.1µM	-
O=C(Cc1ccccc1)N/N=C/c1ccc[nH]1	12.6µM	-	-	-	-
O=C(c1cccc(F)c1)N1CCC2(CC1)CCN(c1ccc(-c3ccccc3)cc1)CC2	-	.	.	-	.
N#Cc1ccc(-c2cn(-c3ccccc3)c3[n+]2CCCS3)cc1	-	-	-	-	-
CCOC(=O)C1CCN(C(=O)COC(=O)C2CCN(S(=O)(=O)c3ccc(C)c(C)c3)CC2)CC1	.	-	-	.	-
Cc1cccc(Cc2cnc(NC(=O)c3ccc(C)o3)s2)c1	10µM	-	?	?	-
O=c1c(CCc2ccccc2)nc2cnc(N3CCOCC3)nc2n1CCc1ccccc1	-	.	.	-	.
CNC(=S)N=Nc1c(O)[nH]c2ccc(C(C)C)cc12	4µM	-	-	2.8µM	-
Cc1ccc(-c2noc(CN(C(=O)CCN3C(=O)c4ccccc4C3=O)C(C)C)n2)cc1	-	-	-	-	-
CCCCCC(=O)NC(=S)Nc1ccc(N2CCCCC2)c(Cl)c1	1.6µM	-	-	7.1µM	-
CN1C2CCC1CC(NS(=O)(=O)c1ccc(C#N)cc1)C2 (centres undefined)	-	-	-	-	-
C/C(CCS(=O)(=O)c1ccccc1)=N/O	-	-	-	-	-
CCN(CC)S(=O)(=O)c1ccc2c(c1)nc(SCC(=O)N1CCCCCC1)n2-c1ccc(OC)cc1	-	-	5.2µM	-	-
CCOC(=O)[C@@H]1[C@H]2COc3ccccc3[C@@H]2N2C(=O)N(c3ccccc3)C(=O)[C@@]12C	13µM	-	-	-	-
SMILES	RORgamma inh	TSHR antagonist	ELG1 DNA repair	VP16 counter	B2AR arrestin
CS(=O)(=O)CCC(C(=O)Nc1ccc2c(c1)OCO2)N1Cc2ccccc2C1=O (centres undefined)	-	-	?	-	-
O=C(O)c1cc(C(=O)O)c(C(=O)N(Cc2cccc(Oc3ccccc3)c2)[C@H]2CCCc3ccccc32)cc1C(=O)O	-	.	.	-	.
Cc1ccc(C(=O)NC(=C(Cl)Cl)S(=O)(=O)c2ccccc2)cc1	-	-	?	-	-
Cc1cc(C)nc(Sc2ccc([N+](=O)[O-])cc2[N+](=O)[O-])n1	8.91µM	-	-	?	-
CO/N=C(/C(=O)N[C@@H]1C(=O)N2C(C(=O)O)=C(C[n+]3ccc(N)n3CCO)CS[C@H]12)c1csc(N)n1	-	.	.	-	.
COc1ccc(OC)c(-c2c3c([nH]c(=S)c2C#N)CCCC3)c1	16µM	-	-	?	-
COCCNC(=O)/C(C#N)=C\c1ccc(CNC(=O)C(=O)Nc2ccc(C)c(C)c2)o1	-	-	?	-	-
COc1ccc2c(c1)O[C@@H](c1ccc3c(c1)OCO3)[C@H](OC(=O)Nc1ccc(C)c(Br)c1)C2=O	-	.	.	-	.
CCOc1ccc2[nH]cc(S(=O)(=O)c3ccc(F)cc3)c(=O)c2c1	-	-	?	13µM	-
